DUSP3 inh: DUSP3 (human) phosphatase inhibition; P51452; recombinant VHR phosphatase, pNPP absorbance; inhibition, % at 13.3 µM; 290,000 tested, 0.52% active; in the data active means inhibition above about 50%
Target sequence (P51452 whole entry, looked up): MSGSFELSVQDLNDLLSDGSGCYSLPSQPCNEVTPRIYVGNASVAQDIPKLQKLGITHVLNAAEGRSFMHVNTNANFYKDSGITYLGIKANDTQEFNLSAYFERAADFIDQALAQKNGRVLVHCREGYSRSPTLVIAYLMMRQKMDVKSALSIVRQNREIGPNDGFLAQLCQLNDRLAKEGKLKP
Sa ugtP lethal: growth inhibition of S. aureus ugtP deletion strain | S. aureus RN4220 ugtP deletion, OD600 growth, 16 h | growth inhibition, % (concentration not given with the values) | 330,000 tested, 0.54% active | AID 1259309; in the data active means growth inhibition above about 68%;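 further: plate controls were untreated wells for no effect and antibiotic for full effect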
Mtb hypoxia inh: Mtb hypoxia fluorescent reporter inhibition | AID 1159583 | fluorescence inhibition, % (test concentration not listed) | 300,000 tested, 0.1% active | M. tuberculosis hypoxia-regulated fluorescent reporter, fluorescence; in the data active means fluorescence inhibition mostly above about 23%, no sharp cut-off; inactive means mostly below about 17%
RN4220 kill: S. aureus RN4220 growth inhibition; OD600, 16 h; inhibition, % (concentration not given with the values); 330,000 tested, 0.33% active; AID 1259311; in the data active means inhibition above about 85%;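 further: plate controls were untreated cells for no effect and reference antibiotic for full effect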
PriA SSB inh: K. pneumoniae PriA-SSBct interaction inhibition; inhibition, % at 33 µM; 430,000 tested, 0.6% active; AlphaScreen SSBct-PriA binding, biotinylated peptide; in the data active means inhibition mostly above about 37%, no sharp cut-off; inactive means mostly below about 20%;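 further: plate controls were negative control peptide for no effect and reference peptide for full effect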
PfHsp40 rescue: compounds rescuing yeast from Plasmodium falciparum HSP40 toxicity. S. cerevisiae expressing PfHsp40, growth rescue, ATP luminescence. AID 504582. growth rescue, % at 12.5 µM. 340,000 tested, 0.68% active; in the data active means growth rescue above about 28%, passing the limit was not always enough;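 further: yeast W303a lacking pdr1 and pdr3 grown in galactose medium; growth measured after three days at 30 °C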
* marks the source's active call; other numbers are inactive results; nt = not tested or not shown. An excerpt weighted towards active compounds, which were near 1.8% of everything screened.

SMILES | DUSP3 inh | Sa ugtP lethal | Mtb hypoxia inh | RN4220 kill | PriA SSB inh | PfHsp40 rescue
CCC(NS(=O)(=O)c1ccc(C)cc1)C(=O)N1CCN(c2ccccn2)CC1 (stereo unspecified) | 50.0* | 6.1 | nt | 4.3 | -3.6 | -1.6
CC1CCCC(C)N1CCCNC(=O)C1CCCN(c2ncnc3c2nc2n3CCCCC2)C1 (stereo unspecified) | 42.7 | 8.5 | 5.4 | 4.5 | -1.4 | -1.2
Cc1ccc(Oc2ccc(Cl)cc2N)cc1 | 12.9 | 8.7 | 3.7 | -1.7 | -45.8 | 0.1
O=[N+]([O-])c1ccc(NC(=S)N2CCCC2)cc1 | 50.7* | 8.5 | -0.2 | 2.6 | -7.8 | -0.2
CC(=NNc1ccc(S(=O)(=O)N2CCOCC2)cc1[N+](=O)[O-])C(C)C | nt | 4.7 | 9.3 | 11.6 | 46.3* | nt
Oc1cccnc1N=Cc1c(O)ccc2ccccc12 | nt | nt | nt | nt | 58.0* | nt
CC(=O)N(Cc1ccccc1)c1ncc2c(n1)c(=O)c(C#N)c1ccccn12 | 29.6 | 3.9 | 1.5 | 0.6 | 48.4* | -1.4
O=C(CNC(=O)c1ccco1)Nc1nc(-c2ccccn2)cs1 | nt | nt | nt | nt | 96.2* | nt
CN(C(=O)c1ccncc1)c1nnc(-c2ccccn2)s1 | 31.3 | 2.9 | nt | 0.6 | 14.1 | -0.6
Nc1c(C(=O)Nc2ccc(Cl)cc2)c2nc3ccccc3nc2n1/N=C\c1ccco1 | nt | nt | nt | nt | -2.0 | nt
Cc1cc(C)c(OCC(=O)Nc2nc(-c3ccccn3)cs2)c(C)c1 | 24.3 | 9.8 | -13.3 | 12.7 | 25.3 | 313.4*
Cc1cc(C)n(CCNS(=O)(=O)CCc2ccccc2)n1 | nt | nt | nt | nt | 2.0 | nt
Cc1ccnc(SCc2cc(=O)c(OC(=O)c3ccc(S(=O)(=O)N(C)C)cc3)co2)n1 | 7.8 | -1.2 | 2.4 | 4.6 | -1.6 | 88.2*
COc1ccc(-c2cc3c(=O)n(CC(=O)Nc4cccc(Cl)c4)nc(C)n3n2)cc1 | 2.8 | nt | nt | nt | 44.3* | -0.4
Cc1cccc(Nc2nnc(-c3ccc(C(=O)N4C[C@H]5C[C@H](C4)c4cccc(=O)n4C5)cc3)c3ccccc23)c1 | 24.9 | -4.0 | nt | 3.8 | 3.8 | 84.4*
C1CN2CN3CCN(CN1C3)C2 | nt | nt | nt | nt | 80.0* | nt
Cc1cc(C)c(NC(=O)c2cc3c(nc4sccn43)s2)c(C)c1 | 17.0 | -6.2 | 3.6 | 4.6 | -6.6 | 66.4*
Cc1nc(SCC(=O)Nc2ccc3c(c2)OCCO3)c2oc3ccccc3c2n1 | 24.7 | 90.3* | 6.5 | 4.5 | -7.8 | -0.5
CC(=NNC(=O)c1ccco1)c1ccc(Br)s1 | nt | -1.8 | 25.5 | 1.8 | -23.1 | nt
N/C(Cc1ccc(Cl)cc1Cl)=N\OC(=O)c1ccc(Br)o1 | 11.2 | 3.5 | 11.7 | 6.6 | nt | 572.1*
CCC(C)C(Nc1ccc(C(=O)OC)cc1[N+](=O)[O-])C(=O)OC (stereo unspecified) | -13.1 | 3.2 | 5.2 | 5.2 | 18.2 | -0.6
COc1ccc(C(=O)Oc2cc(C=NNC(N)=S)ccc2OC)cc1 | nt | 17.2 | nt | -0.9 | 24.0 | nt
O=C(Nc1cccc(-c2nn[nH]n2)c1)c1ccc(Br)s1 | -5.5 | -8.2 | 0.9 | -2.5 | 115.6* | -0.7
CC(Sc1nnnn1-c1cccc(F)c1)C(=O)NC1CCCC1 (stereo unspecified) | nt | -10.4 | -8.0 | -7.5 | -8.5 | 0.2
COc1ccc([N+](=O)[O-])c(S(=O)(=O)c2ccccc2)n1 | 8.7 | 96.1* | 19.9 | 42.1 | -13.2 | nt
SMILES | DUSP3 inh | Sa ugtP lethal | Mtb hypoxia inh | RN4220 kill | PriA SSB inh | PfHsp40 rescue
CC(C)c1ccc(NC(=O)CCNC(=O)N2C[C@H]3C[C@H](C2)c2cccc(=O)n2C3)cc1 | nt | nt | nt | nt | -7.3 | nt
Cc1ccc(C(=O)Nc2nnc(CC(=O)N/N=C/c3ccc(O)c(O)c3)s2)cc1 | 54.2* | nt | nt | nt | nt | -1.3
O=C(Nc1nc(-c2ccccn2)cs1)c1ccco1 | 33.3 | -5.1 | 10.4 | 7.8 | 48.6* | 43.1*
O=C(Nc1nnc(S(=O)(=O)N2CCCCCC2)s1)c1ccccc1 | 13.4 | 10.9 | 3.1 | 10.3 | 101.0* | -0.5
Cn1c(C2CCN(S(C)(=O)=O)CC2)nn(CC(=O)NCc2ccccc2Cl)c1=O | nt | nt | nt | nt | -4.0 | nt
COc1ccc(N2CCN(C(=O)C3CCCN(S(=O)(=O)c4ccc(C)cc4)C3)CC2)cc1 (stereo unspecified) | -17.1 | 2.4 | -17.4 | 1.9 | 28.9 | -0.3
CC(NC(=O)c1cn(C)c2ccc(S(=O)(=O)N3CCCC3)cc2c1=O)c1ccc2c(c1)OCCO2 (stereo unspecified) | 19.7 | 3.2 | 17.3 | 0.9 | 3.8 | 42.4*
CON=CNC(=O)N1OCC2COc3ccc4ccccc4c3C21 (stereo unspecified) | nt | 0.9 | 13.7 | 2.9 | nt | nt
CCCN1CCCc2cc(CCNS(=O)(=O)c3cccc(Cl)c3)ccc21 | nt | nt | nt | nt | 64.0* | nt
O=C(NN=Cc1ccc(O)c([N+](=O)[O-])c1)C1COc2ccccc2O1 (stereo unspecified) | nt | 12.7 | nt | 4.8 | -9.7 | nt
COc1ccccc1Nc1n[nH]c(=S)s1 | 51.2* | 8.1 | 6.5 | 8.7 | 0.5 | 9.5
CC(=O)c1c2c3c(c(Br)ccc3n(C)c1=O)C(=O)c1ccccc1-2 | 1.8 | nt | nt | nt | 20.8 | -1.2
O=C1C2=C(Nc3ccccc3SC2c2ccco2)c2ccccc21 (stereo unspecified) | -7.5 | -17.3 | 4.1 | -22.6 | 48.0* | 4.5
Cc1cc(C)nc(SCC(=O)Nc2ccccc2[N+](=O)[O-])n1 | 11.7 | 9.4 | 4.2 | 7.0 | 11.9 | 0.4
O=C(c1ccc(Cl)cc1)C(CN1CCCC1)c1ccccc1 (stereo unspecified) | 2.3 | 87.1* | 14.5 | 66.7 | 5.6 | -0.7
O=C(NCc1cccc(Cl)c1)c1cccc(S(=O)(=O)N2CCCCC2)c1 | nt | -2.6 | 29.2* | 3.4 | -7.5 | 0.6
CC(=O)Nc1ccc(NC2=C(Cl)C(=O)c3ccccc3C2=O)cc1 | 11.9 | -3.6 | 5.3 | 18.6 | -8.4 | nt
O=C(Nc1cccc(-c2csc(Nc3ccccc3)n2)c1)c1ccccc1 | 26.3 | 37.0 | 12.4 | 23.2 | 0.5 | 73.0*
CCOC(=O)c1c(S(=O)(=O)N2CCN(Cc3ccccc3)CC2)c(C)n(C)c1C | 18.4 | 3.1 | 16.4 | -2.1 | -6.7 | -0.5
Cc1cc(C)nc(SCc2cc(=O)c(OC(=O)c3ccc(S(=O)(=O)N4CCOCC4)cc3)co2)n1 | nt | nt | nt | nt | -2.0 | nt
O=C(Nc1nc(-c2ccco2)cs1)c1ccc(N2CCOCC2)nn1 | nt | nt | nt | nt | -8.0 | nt
CCCOc1ccc(C2C(C(=O)c3cc4ccccc4o3)=C(O)C(=O)N2c2cc(C)on2)cc1 (stereo unspecified) | 9.1 | nt | nt | nt | -10.7 | -0.1
CCOC(=O)CNC(=O)Cn1c(-c2ccccn2)nc2ccccc21 | nt | nt | nt | nt | -19.0 | nt
O=C1c2ccccc2-c2nccnc21 | 17.9 | -1.5 | 0.4 | 3.9 | -1.6 | 0.5

High-throughput results deposited in PubChem BioAssay by several laboratories.
